Sampled rows, rich in hits. Any-hit rate of the full collection: about 19%.
TDP1 cell CPT: qHTS for Inhibitors of human tyrosyl-DNA phosphodiesterase 1 (TDP1): qHTS in cells in presence of CPT; chicken DT40 Tdp1-/-;hTDP1 cells + 20 nM CPT, ATP luminescence, 48 h; AID 686979, 2013; 420,000 compounds, 12% hits; Potency, µM (series often up to 46.2 µM), for inactives: top-dose activity change, negative = growth inhibition, most hits filed as inhibitors; also: nearly all actives have a fitted effect of over 55% in size
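Cell growth measured by CellTiter-Glo luminescence after a minimum 48 h, 37 C compound exposure with 20 nM CPT in Tdp1-knockout DT40 cells stably expressing hTDP1, seeded 400/well; qHTS titration format.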
HT1080 IDH1KD tx: qHTS for induction of synthetic lethality in tumor cells producing 2HG: qHTS for the HT-1080-IDH1KD cell line. HT-1080 IDH1 knockdown viability, ATP luminescence, 48 h. Potency, µM (top dose mostly 46.1 µM), for the others: at the top dose activity, negative = toxicity, actives largely listed as cytotoxic. 360,000 compounds, 2% hits. AID 686971, 2013;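 also: 0% = DMSO wells and -100% = cell-free medium wells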
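Luminescent ATP read-out (CellTiter-Glo, 10 min at room temperature) after 48 h compound exposure at 37 °C gave viability of IDH1-knockdown HT-1080 cells. Activity was normalised to DMSO and cell-free wells, then fitted as concentration-response curves.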
TDP1 cell noCPT: qHTS for Inhibitors of human tyrosyl-DNA phosphodiesterase 1 (TDP1): qHTS in cells in absence of CPT | 420,000 compounds, 15% hits | AID 686978, 2013 | Potency, µM (doses to about 46.2 µM), for inactives: at the highest dose activity change, negative = growth inhibition, actives largely listed as inhibitors | DT40 Tdp1-/- hTDP1 cells, no CPT, ATP luminescence, 48 h; also: nearly all actives have a fitted effect of over 55% in size
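Camptothecin absent (DMSO only). Human TDP1-complemented DT40 knockout cells, 400 cells/well, 37 °C for minimum 48 hr; ATP measured via CellTiter-Glo, 30 min dark incubation, luminescence.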
HT1080NT lethal: qHTS for induction of synthetic lethality in tumor cells producing 2HG: qHTS for the HT-1080-NT fibrosarcoma cell line | AID 686970, 2013 | 360,000 compounds, 1.6% hits | HT-1080-NT fibrosarcoma viability, CellTiter-Glo ATP luminescence, 48 h | Potency, µM (doses to about 46.1 µM), inactives show at the highest dose activity, negative = less viability, hits mostly cytotoxic;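 also: NT is the 2HG producing partner of a matched IDH1 knockdown line; 0% = DMSO-treated cells and -100% = media-only wells without cells; nearly all actives have a fitted effect of over 55% in size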
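Viability of the 2HG-overproducing fibrosarcoma line after 48 hours of compound exposure at 37 degrees C was determined by luminescence with CellTiter-Glo, and concentration-effect curves were then fitted and categorized.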
KB-V1 cytotox: qHTS assay for MDR1-selective chemotherapeutics: Primary screen using the drug-selected MDR subline cells KB-V1 | KB-V1 MDR cells viability, CellTiter-Glo, 72 h | Potency, µM (top dose mostly 46.1 µM), hits mostly cytotoxic | 400,000 compounds, 3.4% hits | AID 1347076, 2019; also: nearly all actives have a fitted effect of over 60% in size
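KB-V1, DMEM (no phenol red) + 10% FBS; cpd pin-transferred, titration series; 72 h, 37 degrees C; CellTiter-Glo, luminescence. Data normalized, curve-fit.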
KB-3-1 cytotox: qHTS assay for MDR1-selective chemotherapeutics: Primary screen using the parental adenocarcinoma cell KB-3-1. 400,000 compounds, 1.4% hits. Potency, µM (titrated, usually from 46.1 µM), hits mostly cytotoxic. AID 1347075, 2019. KB-3-1 viability, CellTiter-Glo ATP luminescence, 72 h; also: nearly all actives have a fitted effect of over 60% in size
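72 h, 37 °C compound treatment of KB-3-1 parental cells; CellTiter-Glo added, 10 min, luminescence read. Data corrected against DMSO-only plates and normalized before curve fitting.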
Active calls of the source: *; i = inactive; ? = inconclusive; · = no result given; [ ] = another dose, or the depositor's remark. Calls follow the shape of the dose curve; as a rule, active = well fitted curve in the direction sought with a large enough effect; inconclusive = small, poorly fitted or top-dose-only effect, or another doubt; inactive = no such curve, though single readings can be large; an effect the other way counts as inactive or inconclusive. Unless noted, % is scaled to controls: 0 for no effect and ±100 for the full control effect; potency is read from the fitted curve at half-maximal effect.

SMILES	TDP1 cell CPT	HT1080 IDH1KD tx	TDP1 cell noCPT	HT1080NT lethal	KB-V1 cytotox	KB-3-1 cytotox
CCc1nc2c(OCc3cc(Cl)cc(Cl)c3)cccn2c1N(C=O)Cc1ccccc1	26µM*	?	?	?	21µM*	?
CCOC(=O)C(C(C)=O)C(c1ccc(OCCC(C)C)cc1)C(C(C)=O)C(=O)OCC (stereo not drawn)	?	-19%	16µM*	0%	i	i
CCOC(=O)c1cc(C#N)c(N2CCN(c3ccccn3)CC2)nc1-c1ccccc1	?	-10%	21µM*	-29%	i	i
Cc1cccc(Cn2ccn(Cc3ccc(Cl)cc3)c(=O)c2=O)c1	?	·	-12%	·	·	·
CCc1ccc(-n2c(=O)c3sc4ccccc4c3n(CC(=O)N(CC)Cc3ccccc3)c2=O)cc1	18µM*	·	18µM*	·	i	i
CCOc1cc(N2CCOCC2)c(OCC)cc1NC(=O)CN1CCN(Cc2ccc3c(c2)OCO3)CC1	?	3%	?	0%	i	i
CCOC(=O)[C@]12CCC=C1N(CCC1=CCCCC1)C(=O)[C@H](CC(=O)N1CCSCC1)C2	18µM*	11%	?	9%	i	i
N#CC(C#N)=C1SC(=Nc2ccccc2)C(=Nc2ccccc2)N1c1ccccc1	5.2µM*	?	8.2µM*	?	?	21µM*
CC(=O)c1ccccc1OC(=O)COc1ccc([N+](=O)[O-])cc1	-2%	0%	6%	16%	i	i
CC(C)NC(=O)Nc1ccc2c(c1)N(C)C(=O)c1ccccc1S2	?	·	-29%	·	i	i
COc1ccccc1Nc1nc(-c2ccc3c(c2)NC(=O)CO3)cs1	23µM*	?	18µM*	?	i	?
CCOc1ccc(CCNC(=O)C2CCCN(S(=O)(=O)c3c(C)n[nH]c3C)C2)cc1OCC (stereo not drawn)	?	3%	9.2µM*	-2%	i	i
CCOc1cccc(CNC(=O)c2ccc(N3CCCC3)c(NC(=O)NCc3ccc(F)cc3)c2)c1	-14%	·	-29%	·	i	i
COc1ccc(CNC(=O)CCCn2c(=O)c3cccn3c3ccc(F)cc32)cc1OC	18µM*	·	18µM*	·	·	·
COC(=O)c1sccc1S(=O)(=O)N1CCN(c2ccccc2)CC1	-27%	·	-27%	·	i	i
CC(=O)N=c1c(C#N)cc2c(=O)n3cccc(C)c3nc2n1CCCOC(C)C	1%	19%	-29%	?	i	i
CC(=O)Nc1nc(-c2cccs2)cs1	6%	10%	-13%	11%	i	i
CN(c1ccc(F)cc1)S(=O)(=O)c1ccc(Cl)c(C(=O)Nc2ccncc2)c1	18µM*	-22%	13µM*	-6%	?	?
CCC(=O)Nc1ccc(S(=O)(=O)NC[C@H]2O[C@@H](n3cc(C)c(=O)[nH]c3=O)C[C@@H]2O)cc1	2%	1%	4%	6%	i	i
COCCNC(=O)CSc1nc(-c2ccc(C)cc2)[nH]c1-c1ccc(OC)cc1	?	·	?	·	i	i
COc1cc2c(cc1OC)C(=NO)CCCC2	1%	0%	?	-4%	i	i
CC1CCCCN1Cc1c(O)ccc2c(=O)c(-c3ccc(Br)cc3)coc12 (stereo not drawn)	?	-2%	-11%	2%	i	i
CCc1nc2c(OCCc3cccc(OC)c3)cccn2c1N(C=O)Cc1ccccc1	?	-15%	?	-5%	i	i
Cc1ccc(C)c(-n2sc3ccc(F)cc3c2=O)c1	3.3µM*	?	3.7µM*	21µM*	i	i
O=C(Nc1cccc(C(F)(F)F)c1)c1cc2c(=O)c3ccccc3oc2nc1C(F)(F)F	?	2%	29µM*	-4%	21µM*	i
SMILES	TDP1 cell CPT	HT1080 IDH1KD tx	TDP1 cell noCPT	HT1080NT lethal	KB-V1 cytotox	KB-3-1 cytotox
COc1ccc(C(=O)N2CCOc3ccc(CN4CCN(c5ccccn5)CC4)cc3C2)o1	4%[9.04 µM]	·	-22%	·	·	·
CN(C)S(=O)(=O)n1cc(/C=C(\NC(=O)c2ccccc2F)C(=O)NCCN2CCOCC2)c2ccccc21	?	2%	12µM*	0%	i	i
Cc1ccccc1Cn1cnc2c(NS(C)(=O)=O)c(C)c(C)cc21	?	-11%	?	-7%	16µM*	?
CCNC(=S)N/N=C(\C)c1ccc(Cl)s1	4.1µM*	4%	4.1µM*	4%	?	i
Cc1ccc(C(=O)N2CCCCC2CCN2CCCCC2)cc1 (stereo not drawn)	5%	·	-3%	·	·	·
O=C(COC(=O)/C=C/c1cccc(Br)c1)Nc1cccc(S(=O)(=O)NC2=NCCC2)c1	-14%	0%	4.1µM*	-3%	i	i
COc1ccccc1CNc1nccn(-c2ccccc2)c1=O	?	·	?	·	i	i
CN(C)c1ccc(/C=C/C=C2/SC(=S)N(c3ccccc3)C2=O)cc1	18µM*	-20%	8.2µM*	2%	?	i
CC(C)N(C)CCOC(=O)c1ccccc1Br	16µM*	11%	?	5%	i	i
CCCCn1nnnc1C(c1ccccc1)N1CCCN(Cc2ccc(F)cc2)CC1 (stereo not drawn)	?	-23%	?	?	8.2µM*	?
CCN(Cc1ccncc1)C(=O)c1cc(COc2ccc(C)c(C)c2)on1	-27%	-10%	?	-12%	i	i
Oc1ccccc1C1Nc2cccc3cccc(c23)N1	?	2%	?	0%	i	i

Assay outcomes from PubChem.
